Test results published in PubChem BioAssay (NCI).
This is part of a sample that, as a whole, favours compounds with a hit. Of some 83,000 tested, about 20% had one in any assay.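 Step 1: grow cells in 96-well plates. Step 2: add test compound at a single concentration. Step 3: incubate 48 h. Step 4: record percent growth.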 A number with no mark means an inactive call. Active and inactive are the calls of the source. Rule for the calls: active = growth percent below 10; inactive = the rest.

What was measured:
Test in all cases: NCI-60 one-dose screen, 48 h (100 = growth as untreated, 0 = no growth, -100 = all killed)
Conditions in all cases: 10 µM unless noted
SR leukemia = tested on: SR leukemia
RPMI-8226 leukemia = tested on: RPMI-8226 leukemia
OVCAR-8 ovarian = tested on: OVCAR-8 ovarian
OVCAR-5 ovarian = tested on: OVCAR-5 ovarian
OVCAR-4 ovarian = tested on: OVCAR-4 ovarian
SK-OV-3 ovarian = tested on: SK-OV-3 ovarian
IGROV1 ovarian = tested on: IGROV1 ovarian
OVCAR-3 ovarian = tested on: OVCAR-3 ovarian
HS 578T breast = tested on: HS 578T breast
NCI/ADR-RES ovarian = tested on: NCI/ADR-RES ovarian
T-47D breast = tested on: T-47D breast
BT-549 breast = tested on: BT-549 breast
MDA-MB-435 melanoma = tested on: MDA-MB-435 melanoma
SW-620 colon = tested on: SW-620 colon
MCF7 breast = tested on: MCF7 breast
HCT-116 colon = tested on: HCT-116 colon
HCC-2998 colon = tested on: HCC-2998 colon
KM12 colon = tested on: KM12 colon
MDA-MB-468 breast = tested on: MDA-MB-468 breast

## CC(C)CSc1nc(NCCc2c[nH]c3ccccc23)c(C#N)c(-c2ccc(Cl)cc2)n1
SR leukemia
  growth: 7.81% (active)
RPMI-8226 leukemia
  growth: 36.3%
OVCAR-8 ovarian
  growth: 76.2%
OVCAR-5 ovarian
  growth: 80.5%
OVCAR-4 ovarian
  growth: 78.3%
SK-OV-3 ovarian
  growth: 81.7%
IGROV1 ovarian
  growth: 96.2%
OVCAR-3 ovarian
  growth: 76.4%
HS 578T breast
  growth: 51.6%
NCI/ADR-RES ovarian
  growth: 54.7%
T-47D breast
  growth: 31.7%
BT-549 breast
  growth: 83.5%
MDA-MB-435 melanoma
  growth: 72.5%
SW-620 colon
  growth: 24.9%
MCF7 breast
  growth: 16.4%
HCT-116 colon
  growth: 19.5%
HCC-2998 colon
  growth: 52.3%
KM12 colon
  growth: 35.1%
MDA-MB-468 breast
  growth: 53.9%

## COc1ccc(-c2ccnc(SCc3cc4cc(Cl)ccc4[nH]c3=O)n2)cc1
SR leukemia
  growth: 92.5%
RPMI-8226 leukemia
  growth: 73.8%
OVCAR-8 ovarian
  growth: 34.1%
OVCAR-5 ovarian
  growth: 135%
OVCAR-4 ovarian
  growth: 10.1%
SK-OV-3 ovarian
  growth: -2.33% (active)
IGROV1 ovarian
  growth: 95.8%
OVCAR-3 ovarian
  growth: 58.2%
HS 578T breast
  growth: -5.84% (active)
NCI/ADR-RES ovarian
  growth: 44.8%
T-47D breast
  growth: 62.1%
BT-549 breast
  growth: -18.5% (active)
MDA-MB-435 melanoma
  growth: 68.5%
SW-620 colon
  growth: 69.1%
MCF7 breast
  growth: 73%
HCT-116 colon
  growth: 26.6%
HCC-2998 colon
  growth: 100%
KM12 colon
  growth: 94.7%
MDA-MB-468 breast
  growth: 54.9%

## Cc1ccc(Cc2cnc(NC(=O)c3ccc(/C=C4\SC(=S)N(C)C4=O)cc3)s2)cc1
SR leukemia
  growth: 30%
RPMI-8226 leukemia
  growth: 31.4%
OVCAR-8 ovarian
  growth: 35.3%
OVCAR-5 ovarian
  growth: 34.3%
OVCAR-4 ovarian
  growth: 48.2%
SK-OV-3 ovarian
  growth: 29.3%
IGROV1 ovarian
  growth: 33%
OVCAR-3 ovarian
  growth: 3.26% (active)
HS 578T breast
  growth: 39.2%
NCI/ADR-RES ovarian
  growth: -28.5% (active)
T-47D breast
  growth: 23.9%
BT-549 breast
  growth: 37.9%
MDA-MB-435 melanoma
  growth: -18.7% (active)
SW-620 colon
  growth: 35.8%
MCF7 breast
  growth: 19.6%
HCT-116 colon
  growth: 22.7%
HCC-2998 colon
  growth: 41.1%
KM12 colon
  growth: 11.2%
MDA-MB-468 breast
  growth: 4.76% (active)

## Cn1cc(-c2nc(N)nnc2-c2c[nH]c3ccc(F)cc23)c2cccnc21
SR leukemia
  growth: 17.8%
RPMI-8226 leukemia
  growth: 44.7%
OVCAR-8 ovarian
  growth: 50.3%
OVCAR-5 ovarian
  growth: 80.2%
OVCAR-4 ovarian
  growth: 70.7%
SK-OV-3 ovarian
  growth: 41.3%
IGROV1 ovarian
  growth: 22.3%
OVCAR-3 ovarian
  growth: 60.7%
HS 578T breast
  growth: 15.1%
NCI/ADR-RES ovarian
  growth: 52.1%
T-47D breast
  growth: 19.4%
BT-549 breast
  growth: 38%
MDA-MB-435 melanoma
  growth: 49.6%
SW-620 colon
  growth: 46.7%
MCF7 breast
  growth: 21.2%
HCT-116 colon
  growth: 43.2%
HCC-2998 colon
  growth: 72.8%
KM12 colon
  growth: 60.9%
MDA-MB-468 breast
  growth: 7.74% (active)

## CCCCNC(=S)Nc1ccc(OCc2nc3ccccc3[nH]2)cc1
SR leukemia
  growth: 53.7%
RPMI-8226 leukemia
  growth: 58.8%
OVCAR-8 ovarian
  growth: 59.3%
OVCAR-5 ovarian
  growth: 86%
OVCAR-4 ovarian
  growth: 57.2%
SK-OV-3 ovarian
  growth: 113%
IGROV1 ovarian
  growth: 78.6%
OVCAR-3 ovarian
  growth: 60.3%
HS 578T breast
  growth: 92.3%
NCI/ADR-RES ovarian
  growth: 65.9%
T-47D breast
  growth: 45.3%
BT-549 breast
  growth: 65.9%
MDA-MB-435 melanoma
  growth: 49.6%
SW-620 colon
  growth: 91.5%
MCF7 breast
  growth: 46.5%
HCT-116 colon
  growth: 63.7%
HCC-2998 colon
  growth: 59.6%
KM12 colon
  growth: 1.01% (active)
MDA-MB-468 breast
  growth: 69.6%

## O=C(Nc1ccccc1)N1CCN(c2cc(-c3cn(-c4ccccc4)nc3-c3cccc(O)c3)ccn2)CC1
SR leukemia
  growth: 19.2%
RPMI-8226 leukemia
  growth: 32.5%
OVCAR-8 ovarian
  growth: 43.9%
OVCAR-5 ovarian
  growth: 106%
OVCAR-4 ovarian
  growth: 84.2%
SK-OV-3 ovarian
  growth: 98.1%
IGROV1 ovarian
  growth: 84%
OVCAR-3 ovarian
  growth: 98.2%
HS 578T breast
  growth: 83.1%
NCI/ADR-RES ovarian
  growth: 23.7%
T-47D breast
  growth: 13.1%
BT-549 breast
  growth: 67.3%
MDA-MB-435 melanoma
  growth: 13.7%
SW-620 colon
  growth: 87.5%
MCF7 breast
  growth: 63.3%
HCT-116 colon
  growth: 65.7%
HCC-2998 colon
  growth: 81.8%
KM12 colon
  growth: 39.5%
MDA-MB-468 breast
  growth: 58.7%

## CC(=O)OC[C@@]1(C)C2CC[C@]3(C)C(CC=C4C5CC(C)(C)CC[C@]5(C(=O)Nc5ccc(C)cc5)CC[C@]43C)[C@@]2(C)C[C@@H](OC(C)=O)[C@@H]1OC(C)=O (some centres not stated)
SR leukemia
  growth: 30.9%
RPMI-8226 leukemia
  growth: 13.8%
OVCAR-8 ovarian
  growth: 40.3%
OVCAR-5 ovarian
  growth: 95.2%
OVCAR-4 ovarian
  growth: 40.2%
SK-OV-3 ovarian
  growth: 54.3%
IGROV1 ovarian
  growth: 60.9%
OVCAR-3 ovarian
  growth: 48.9%
HS 578T breast
  growth: 86%
NCI/ADR-RES ovarian
  growth: 40.4%
T-47D breast
  growth: 17.5%
BT-549 breast
  growth: 51.3%
MDA-MB-435 melanoma
  growth: 48.8%
SW-620 colon
  growth: 40.5%
MCF7 breast
  growth: 25.6%
HCT-116 colon
  growth: 24.7%
HCC-2998 colon
  growth: 44.8%
KM12 colon
  growth: 51.9%
MDA-MB-468 breast
  growth: 8.22% (active)

## C#CCOc1ccc(/C=N/Nc2nc(-c3cc4cc(OC)ccc4oc3=O)cs2)cc1OC
SR leukemia
  growth: 34.7%
RPMI-8226 leukemia
  growth: 50.9%
OVCAR-8 ovarian
  growth: 50.8%
OVCAR-5 ovarian
  growth: 47%
OVCAR-4 ovarian
  growth: 40.7%
SK-OV-3 ovarian
  growth: 71%
IGROV1 ovarian
  growth: 81%
OVCAR-3 ovarian
  growth: 63.5%
HS 578T breast
  growth: 68.1%
NCI/ADR-RES ovarian
  growth: 50.5%
T-47D breast
  growth: 51.8%
BT-549 breast
  growth: 54.1%
MDA-MB-435 melanoma
  growth: 63.9%
SW-620 colon
  growth: 39.7%
MCF7 breast
  growth: 57.3%
HCT-116 colon
  growth: 46.4%
HCC-2998 colon
  growth: 84.4%
KM12 colon
  growth: 50.3%
MDA-MB-468 breast
  growth: 42.9%
